This is one part of a sample in which hits are shown more often than they occur.
SF1 inhibitor: SF-1 (human) inhibition; inhibition, % at 10 µM; CHO-K1 Gal4-SF-1 LBD luciferase reporter; actives 0.55% (n = 65,000);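 active = inhibition above the mean inhibition of all tested compounds plus 3 SD, cut at about 48% in these data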;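 also: 0% = SF-1 transfected cells with DMSO and 100% = mock-transfected cells lacking SF-1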
Target sequence (Q13285 whole entry, looked up, the tested form may be a part): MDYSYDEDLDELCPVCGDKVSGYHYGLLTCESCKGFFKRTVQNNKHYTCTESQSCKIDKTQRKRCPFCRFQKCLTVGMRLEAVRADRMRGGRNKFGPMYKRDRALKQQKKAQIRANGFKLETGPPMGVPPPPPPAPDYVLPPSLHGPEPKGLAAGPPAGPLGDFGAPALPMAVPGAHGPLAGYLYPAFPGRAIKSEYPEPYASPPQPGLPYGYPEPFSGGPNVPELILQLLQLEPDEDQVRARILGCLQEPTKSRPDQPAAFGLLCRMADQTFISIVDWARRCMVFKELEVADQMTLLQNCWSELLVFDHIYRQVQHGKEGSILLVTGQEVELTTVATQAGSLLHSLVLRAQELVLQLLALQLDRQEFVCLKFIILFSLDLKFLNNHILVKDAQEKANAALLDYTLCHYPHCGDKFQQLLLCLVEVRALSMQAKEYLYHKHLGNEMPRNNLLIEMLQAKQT
* = called active by the depositor.

SMILES	SF1 inhibitor
CC1CCc2nc(NC(=O)Cc3cccs3)sc2C1 (stereo not drawn)	-63.1
c1ccc(-n2nnc3c(N4CCOCC4)ncnc32)cc1	52.3*
CC(C)c1nc2oc3c(N4CCNCC4)ncnc3c2c2c1CCC2	-14.7
Cc1ccc(N(C=NC#N)CC(=O)N2CCN(c3ccccc3)CC2)cc1	2.8
O=C(NCCCN1CCOCC1)c1csc2c1CCCC2	74.0*
CCN(C)c1ccc(/C=N\n2nnnc2N)cc1	-86.9
COc1ccc(OC)c(N(CC(=O)N2CCN(c3cc(Cl)ccc3C)CC2)S(C)(=O)=O)c1	12.0
Cc1ccc2[nH]c3c(N4CCN(Cc5ccc6c(c5)OCO6)CC4)ncnc3c2c1	73.4*
O=C(NCCc1ccccc1)c1noc2c1CCCCC2	-59.8
COc1cccc2c1C(=O)c1c(O)c3c(c(O)c1C2=O)C[C@@](O)(C(C)=O)C[C@@H]3O[C@H]1C[C@H](N)[C@H](O)[C@H](C)O1	89.3*
COC(=O)c1ccc(S(=O)(=O)NCCSc2nnc3c4ccccc4n(C)c3n2)cc1	-1.7
Cn1c(SCc2ccc(F)cc2)nnc1-c1cccs1	-51.2
CC[C@H]1OC(=O)C[C@@H](O)[C@H](C)[C@@H](O[C@@H]2O[C@H](C)C[C@H](N(C)C)[C@H]2O)[C@@H](CC=O)C[C@@H](C)C(=O)C=C[C@]2(C)O[C@H]2[C@@H]1C	9.0
COc1cccc(-c2nnc(Nc3nc4c(F)cccc4s3)o2)c1	-51.4
O=C(NC12CC3CC(CC(C3)C1)C2)c1ccc(S(=O)(=O)N2CCOCC2)cc1	-2.2
Cc1nc2sc(C(c3ccco3)N3CCC(Cc4ccccc4)CC3)c(O)n2n1 (stereo not drawn)	-11.6
Cc1nn(-c2ccccc2)c2sc(C(=O)OC3CCOC3=O)cc12 (stereo not drawn)	15.8
Cc1cccc(N(C)C(=S)Oc2ccc3ccccc3c2)c1	-9.0
CS(=O)(=O)N(CC(=O)NCc1ccncc1)c1cc(Cl)cc(Cl)c1	14.0
c1ccc(-n2ncc3c(NCCN4CCCCC4)ncnc32)cc1	-68.8
O=c1[nH]c(CN2CCN(Cc3ccccc3)CC2)nc2sc3c(c12)CCC3	-4.6
Cc1cc2c(c(=O)n1CCCn1ccnc1)C(c1ccco1)C(C#N)=C(N)O2 (stereo not drawn)	5.4
CS(=O)(=O)c1ccc2nc(NC(=O)c3ccco3)sc2c1	-74.4
CCn1cc(Br)c(C(=O)Nc2ccc(F)c(Cl)c2)n1	-35.2
CCN(c1ccccc1)c1ncnc2c1cnn2-c1ccccc1	-59.1
SMILES	SF1 inhibitor
Clc1ccc(-c2nc(-c3ccccn3)no2)cc1Cl	51.2*
O=C(c1ccc(C23CC4CC(CC(C4)C2)C3)o1)N1CCOCC1	-14.0
O=S(=O)(c1ccc2c(c1)C(=NO)c1cc(S(=O)(=O)N3CCCCC3)ccc1-2)N1CCCCC1	96.5*
COc1ccccc1OC(=O)C1CC(=O)N(c2ccc(Cl)cc2)C1 (stereo not drawn)	5.9
O=C(NCCCn1ccnc1)c1cc(-c2cccs2)on1	-67.0
COc1cc(-c2nnc3sc(-c4cccs4)nn23)cc(OC)c1OC	15.8
COC(=O)Cc1[nH]nc2c1C(c1cccc(OC)c1OC)C(C#N)=C(N)O2 (stereo not drawn)	6.2
CCc1cc2c(=O)c(-c3nc4ccccc4[nH]3)coc2c(CN2CCCC(C)C2)c1O (stereo not drawn)	-2.9
Cc1sc(NC(=O)c2ccco2)c(C(c2cccnc2)N2CCN(c3ccc(F)cc3)CC2)c1C (stereo not drawn)	48.4*
CCOc1ccc(-c2nnc(N)o2)cc1	3.1
COC(=O)c1ccc(CSc2nc3c(cnn3-c3ccccc3)c(=O)[nH]2)o1	-0.2
O=S1(=O)Nc2c(ccc3cccnc23)-c2ccccc21	90.9*
Cc1ccc(NC(=O)C2CCN(S(=O)(=O)c3cnc[nH]3)CC2)nc1	7.9
CSc1nc(C)c2c(c1C#N)CCCC2	0.2
Cc1ccc2c(COC(=O)C3=COCCO3)cc(=O)oc2c1	-67.3
COc1ccc(CNC(=O)C2CCCN(S(=O)(=O)c3cnc[nH]3)C2)cc1 (stereo not drawn)	-5.4
Cc1cc(C)c2[nH]c(=O)c(C(c3nnnn3Cc3ccc4c(c3)OCO4)N3CCCCC3)cc2c1 (stereo not drawn)	12.3
CC1CCN(C(=O)c2ccc(NC(=O)C3CCCO3)cc2)CC1 (stereo not drawn)	-6.2
CCOc1ccccc1-n1c(SCC(=O)Nc2ccc(CC)cc2)nc2n[nH]c(C)c2c1=N	83.9*
Cc1ccc2cccc(OC(=O)c3ccc4c(c3)OCCO4)c2n1	-11.5
CCN(CC)C(=O)c1cc(-c2ccc(Br)cc2)on1	-55.8
CCOC(=O)N1CCC(C(=O)Nc2ccc(OCC)cc2)CC1	-17.2
CC12CCC(C(=O)N3CCN(C(=O)C45CCC(C)(C(=O)O4)C5(C)C)CC3)(OC1=O)C2(C)C	-7.2
CCSc1nnc(NC(=O)c2cc3c(s2)CCCC3)s1	-51.6
COc1ccc(C(=O)/C=C/Nc2cccc(C)n2)cc1OC	-87.8
O=C(NCCN1CCCC1)c1ccc2c(=O)n(CCc3ccccc3)c(=O)[nH]c2c1	2.8
CCOC(=O)c1ccc(NC(=O)CSCc2ccco2)cc1	-4.7

Screens (PubChem BioAssay)
